Compounds with a hit are over-represented: about 2.5% of the library has one in this group of screens.
CHT allo act = human CHT allosteric activation | B-score at 10 µM | CHT-expressing cells, membrane potential dye, choline EC20; stronger effect = higher value; LV-AA mutant CHT in HEK293 cells | 0.49% of 310,000 active;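 active = initial fluorescence not abnormally high and integrated response B-score, plate-corrected, over 3 SD above library mean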
Target sequence (Q9GZV3 whole entry, looked up): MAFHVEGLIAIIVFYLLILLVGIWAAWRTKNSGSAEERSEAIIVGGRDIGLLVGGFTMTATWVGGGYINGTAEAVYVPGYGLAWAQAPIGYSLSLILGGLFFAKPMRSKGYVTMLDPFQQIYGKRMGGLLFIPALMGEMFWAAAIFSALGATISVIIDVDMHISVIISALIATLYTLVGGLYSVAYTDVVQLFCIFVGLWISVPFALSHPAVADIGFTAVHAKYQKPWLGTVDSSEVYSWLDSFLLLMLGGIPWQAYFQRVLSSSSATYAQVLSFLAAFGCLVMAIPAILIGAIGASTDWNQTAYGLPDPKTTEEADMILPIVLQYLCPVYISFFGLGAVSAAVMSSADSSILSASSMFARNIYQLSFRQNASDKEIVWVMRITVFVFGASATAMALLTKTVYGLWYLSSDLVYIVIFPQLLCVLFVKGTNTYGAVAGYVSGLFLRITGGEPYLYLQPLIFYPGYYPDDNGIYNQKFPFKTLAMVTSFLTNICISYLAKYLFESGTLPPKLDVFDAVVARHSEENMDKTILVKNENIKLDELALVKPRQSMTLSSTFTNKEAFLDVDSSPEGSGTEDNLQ
TMEM16A inh = mouse TMEM16A channel inhibition, primary screen; HEK293 TMEM16A/YFP iodide influx fluorescence, ionomycin; normalized B-score (activity score, 25-100; higher = stronger inhibition) at 10 µM; 1.2% of 310,000 active; AID 588511;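 active = ratio plate-corrected score three or more library SD toward inhibition, starting fluorescence score within five deviations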;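 note: score derived from kinetic fluorescence span divided by baseline fluorescence per well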
PKA-R2B activ = activates the human PKA-R2B holoenzyme complex; AID 504700; PKA-R2B holoenzyme dissociation, Cy5-IP20 fluorescence polarization; R2B truncated from residue 108, S112A mutant; 0% DMSO only, 100% 113 µM cGMP; activation, % at 11.4 µM; 0.079% of 340,000 active;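 active = activation above a cutoff set at the mean over all compounds plus 3 SD, cut at about 18% in these data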;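 note: higher means more holoenzyme dissociation and a rise in polarization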
CHT block = inhibitors of human choline transporter CHT. Q9GZV3. CHT-expressing cells, membrane potential dye, choline response; stronger effect = lower value. B-score at 10 µM. 0.86% of 310,000 active;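 active = B-score over 3 SD under the library average, and starting fluorescence ratio not unusually high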;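 note: choline stimulus applied at its EC90 after an EC20 pre-addition; B-score computed on integrated fluorescence ratio after choline addition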
ANO1 activ = activates or potentiates the mouse TMEM16A chloride channel; HEK293 TMEM16A/YFP-H148Q/I152L, iodide quench fluorescence; stronger effect = lower value; 0.3% of 340,000 active; B-score at 10 µM; AID 623877;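 active = fluorescence-ratio B-score plate-corrected deviation score at least 3 library SD below zero, with starting fluorescence score within 5 deviations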;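 note: channel opened by trigger with iodide after compound preincubation; score built on the fluorescence ratio of max minus min over baseline; more negative score means more quench and so TMEM16A activation or potentiation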
PKA-R1A activ = activates the PKA-R1A holoenzyme complex. PKA-R1A dissociation, Cy5-IP20 fluorescence polarization; scaled: DMSO 0%, 113 µM cGMP 100%. activation, % at 11.4 µM. 0.083% of 340,000 active. AID 504707;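 active = percent activation above the mean of all tested compounds plus 3 SD, cut at about 19% in these data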;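 note: higher means more PKAc released from R1A so a rise in polarization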
CHT act confirm = human CHT activation, confirmatory screen; shares compounds with CHT allo act; CHT-expressing cells, membrane potential dye fluorescence (FDSS); % of choline EC20–EC90 response window; HEK293 expressing CHT LV-AA mutant; choline added at its EC20; activation, % at 10 µM; 91% of 2,500 active; AID 504833;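 active = primary screen active, with duplicate mean activation above negative control mean plus 3 SD, cut at about 11% in these data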
HEK293 MP dye = CHT activator counter-screen hit in parental HEK293 cells | AID 623908 | 62% of 2,500 active | shares compounds with CHT allo act | ratio readout change at 10 µM, hits read low | membrane potential dye fluorescence (FDSS); measured after EC20 choline addition;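 active = duplicate-averaged ratio beyond 3 SD from buffer wells, up or down, though filed actives are nearly all decreases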
* = called active by the depositor; i = inactive; / = not tested or not shown; ! = a repeat was not active.

SMILES | CHT allo act | TMEM16A inh | PKA-R2B activ | CHT block | ANO1 activ | PKA-R1A activ | CHT act confirm | HEK293 MP dye
Cc1c(OCC(=O)N2CCN(c3ccccc3)CC2)ccc2c3c(c(=O)oc12)CCCC3 | i | i | -7.4 | i | i | 11.2 | / | /
CCS(=O)(=O)c1nc(S(=O)(=O)c2ccc(C)cc2)c(N2CCCCCC2)s1 | / | / | 5.8 | / | / | 12.5 | / | /
Cc1cc(C)c(NC(=O)CN(C)C(=O)CNC(=O)c2cccs2)c(C)c1 | / | / | 10.2 | / | i | -3.1 | / | /
CCn1cc(/C=C(\NC(=O)c2ccccc2Cl)C(=O)N2CCOCC2)c2ccccc21 | i | i | -5.6 | i | i | -12.3 | / | /
COc1ccc([N+](=O)[O-])cc1N(CC(O)CN(CC(C)C)CC(C)C)S(=O)(=O)c1ccccc1 (configuration not stated) | 12.5* | i | -0.3 | i | i | 9.4 | 42.1* | i
Cc1sc2nc(-c3cccnc3)nc(Cl)c2c1-c1ccccc1 | i | i | -0.5 | i | i | 8.9 | / | /
CC(=O)c1c(C)nc2sc3c(=N)n(N)cnc3c2c1-c1ccc(Cl)cc1 | 6.7* | i | -3.3 | i | i | -7.6 | 49.8* | -39.8*
COCCn1c(-c2cccs2)csc1=Nc1cccnc1 | i | i | -0.6 | i | i | -6.3 | / | /
COc1ccc(-c2csc(N(CCCN(C)C)C(=O)c3cccs3)n2)cc1 | i | i | -13.6 | i | i | 0.3 | 36.3* | -43.4*
CC(C)c1ccc(N(CC(=O)NCCCN2CCOCC2)S(=O)(=O)c2ccccc2)cc1 | / | / | -6.7 | / | i | 0.9 | / | /
O=C(NCC(=O)N1CCN(c2ccccc2O)CC1)c1ccc2c(c1)OCO2 | i | i | 0.5 | i | i | -4.3 | / | /
COc1cc2c(cc1OC)C(C)=NCC2 | 13.7* | i | -2.0 | i | i | -6.2 | 60.0* | -67.6*
CCc1sc(C(=O)N2CCc3cc(OC)c(OC)cc3C2CC(=O)O)cc1C (configuration not stated) | / | / | 8.0 | / | i | -17.3 | / | /
CCN(CC)c1ccc(-c2nc3cnccc3n2C)cc1 | 10.3* | i | -13.0 | i | i | 0.8 | 32.5* | -49.1*
Cc1ccc(C2(c3ccccc3)NC(=O)N(CC(=O)N3CC(=O)Nc4ccccc43)C2=O)cc1C (configuration not stated) | / | / | -10.8 | / | i | -0.9 | / | /
COC(=O)c1ccc2c(CCO)c[nH]c2c1 | i | i | -8.8 | i | i | -9.8 | / | /
CCCN1C2=NCCN2c2cc(C)c(C)cc21 | 8.34* | i | -6.9 | i | i | -0.1 | 41.8* | -46.4*
CCOC(=O)c1c(NC(C)=O)sc2c1CCN(Cc1ccccc1)C2 | 6.37* | i | 12.8 | i | i | -8.5 | 40.3* | -60.1*
CN(C)c1nc(N)c(C(=O)N=C(N)N)nc1Cl | 8.73* | i | 0.6 | i | i | 13.4 | 55.9* | -39*
Cc1cc(NC(=O)C2CCN(C(=O)c3ccco3)CC2)ccc1Br | i | i | 8.0 | i | i | -3.8 | / | /
COc1cc(Cn2ccnc2)c(OC)cc1Cn1ccnc1 | 13.4* | i | 11.5 | i | i | -5.6 | 81.0* | -82.7*
CCCc1cc(=O)n2[nH]c(C)c(-c3ccccc3OC)c2n1 | / | / | -2.6 | / | / | 3.5 | / | /
CCOc1ccc(Nc2cc(C)nc3ccc(C)cc23)cc1 | i | i | 7.4 | i | i | -2.1 | 35.2* | -47.1*
CCOc1cc(/C=C/c2cccc[n+]2C)ccc1O | 6.92* | i | -4.6 | i | i | 4.2 | 48.4* | -31.4*
CCc1nc(C(N)=O)c2[nH]c(=O)n(-c3ccccc3F)c2n1 | i | i | 6.5 | i | i | 2.1 | / | /
SMILES | CHT allo act | TMEM16A inh | PKA-R2B activ | CHT block | ANO1 activ | PKA-R1A activ | CHT act confirm | HEK293 MP dye
CC(=O)CCc1ccc(Oc2nc(-c3cccnc3)nc3ccccc23)cc1 | i | i | -5.6 | i | i | -5.3 | / | /
COc1cc(Nc2cc(C)nc3ncnn23)cc(OC)c1OC | i | i | -0.4 | i | i | 8.9 | / | /
CN1CCCCC1=NCCCn1cnc2c1c(=O)n(C)c(=O)n2C | 7.16* | i | -1.6 | i | i | 2.9 | 46.7* | -49.4*
Cc1ccc(S(=O)(=O)/C(C#N)=C/c2c(N3CCN(C)CC3)nc3c(C)cccn3c2=O)cc1 | 7.44* | i | -9.6 | i | i | 3.0 | 50.4* | -45.8*
CN1CCN(c2ccc(S(=O)(=O)N3CCCCC3)cc2NC(=O)c2ccc(C#N)cc2)CC1 | i | i | -20.3 | i | i | -12.5 | 1.8 | i
CCOP(=O)(OCC)C(NCc1ccccc1)c1ccc(Br)cc1 (configuration not stated) | i | i | 0.5 | i | i | -9.9 | 29.3* | i
CCn1c(SCC(=O)c2cccs2)nnc1-c1cccs1 | i | i | -7.7 | i | i | -0.5 | / | /
CCC(=O)N1CCN(c2cc(N3CCN(C)CC3)c(F)cc2[N+](=O)[O-])CC1 | 7.97* | i | 0.7 | i | i | 1.7 | 56.7* | -58.4*
Cc1cc(-c2ccc(C(C)C)c(S(=O)(=O)Nc3ccccn3)c2)on1 | i | i | 11.8 | i | i | 5.1 | / | /
O=[N+]([O-])c1ccc(N/N=C/C=C/c2ccco2)cc1 | 8.1* | i | -11.8 | i | i | 4.5 | 12.3* | i
CC1(C)Cc2c(sc3nc4n(c(=N)c23)CCC4)CO1 | 8.52* | i | 1.7 | i | i | -1.9 | 50.5* | -63.3*
COc1ccc(C(=O)N(CCc2ccccc2)Cc2ccccc2)c(OC)n1 | 10.5* | i | -6.4 | i | i | 2.3 | 14.3* | i
CC12CN3CC(C)(CN(C1)C3c1ccccc1F)C2 (configuration not stated) | i | i | -17.1 | i | i | -1.2 | / | /
CC(C)C(=O)c1cc2c(cc1NC(=O)Nc1cccc3ccccc13)OCCO2 | i | i | / | i | / | / | / | /
